# Test results: the supplement of paper PMC8728848
# This is one part of a sample in which the strongest signals are shown more often than they occur.
# How the values were obtained:
# Test in all cases: glycan array binding signal (z-score within array); higher = stronger binding
# Conditions in all cases: glycan notation: IUPAC condensed, linker removed
# [1] = system: Gal(b1-3)GalNAc(b1-4)Gal(b1-4)Glc
# Summary of the method: (§1)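 Columns mapping to the same glycan were averaged after glycan names were converted to IUPAC-condensed notation. The data come from 3228 arrays in the Consortium for Functional Glycomics database, limited to those with an available protein sequence. Binding is reported as a within-array Z-score averaged across arrays of one protein sequence and across linkers.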
# [2] = system: Gal(b1-3)GalNAc(b1-4)[Neu5Ac(a2-3)]Gal(b1-4)Glc
# Summary of the method: as §1
# [3] = system: Gal(b1-3)GlcNAc(b1-2)Man(a1-3)[GlcNAc(b1-4)][Gal(b1-3)GlcNAc(b1-2)Man(a1-6)]Man(b1-4)GlcNAc(b1-4)GlcNAc
# Summary of the method: as §1
# Gal(b1-3)Gal = system: Gal(b1-3)Gal
# Summary of the method: as §1
# [4] = system: Gal(b1-3)GlcNAc(b1-3)Gal(b1-4)GlcNAc
# Summary of the method: as §1
# [5] = system: Gal(b1-3)GlcNAc(a1-6)Gal(b1-4)GlcNAc
# Summary of the method: as §1
# [6] = system: Gal(b1-3)GlcNAc(b1-3)Gal(b1-4)GlcNAc(b1-2)[Gal(b1-3)GlcNAc(b1-3)Gal(b1-4)GlcNAc(b1-6)]Man(a1-6)[Gal(b1-3)GlcNAc(b1-3)Gal(b1-4)GlcNAc(b1-2)Man(a1-3)]Man(b1-4)GlcNAc(b1-4)[Fuc(a1-6)]GlcNAc
# Summary of the method: as §1
# [7] = system: Gal(b1-3)GlcNAc(b1-2)Man(a1-3)[Gal(b1-3)GlcNAc(b1-2)Man(a1-6)]Man(b1-4)GlcNAc(b1-4)GlcNAc
# Summary of the method: as §1
# [8] = system: Gal(b1-3)GlcNAc(b1-2)Man(a1-3)[Gal(b1-3)GlcNAc(b1-2)Man(a1-6)]Man(b1-4)GlcNAc(b1-4)[Fuc(a1-6)]GlcNAc
# Summary of the method: as §1
# [9] = system: Gal(b1-3)GlcNAc(b1-3)Gal(b1-4)GlcNAc(b1-6)[Gal(b1-3)GlcNAc(b1-3)]Gal(b1-4)Glc
# Summary of the method: as §1
# Regenerating Gene IV (Homo sapiens), Q9BYZ8, sequence (Q9BYZ8 whole entry, looked up): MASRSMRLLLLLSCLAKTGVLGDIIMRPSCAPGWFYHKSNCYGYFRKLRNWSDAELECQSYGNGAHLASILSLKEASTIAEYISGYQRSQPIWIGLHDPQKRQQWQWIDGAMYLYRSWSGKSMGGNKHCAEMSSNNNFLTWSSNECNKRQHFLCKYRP
# Avaren (Actinomycete K97), sequence (chain, as listed by the source): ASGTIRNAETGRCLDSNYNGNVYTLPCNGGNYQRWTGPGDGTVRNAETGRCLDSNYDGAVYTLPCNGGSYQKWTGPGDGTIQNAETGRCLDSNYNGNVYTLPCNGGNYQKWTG
# C3b (Homo sapiens), P01024, sequence (P01024 23-667): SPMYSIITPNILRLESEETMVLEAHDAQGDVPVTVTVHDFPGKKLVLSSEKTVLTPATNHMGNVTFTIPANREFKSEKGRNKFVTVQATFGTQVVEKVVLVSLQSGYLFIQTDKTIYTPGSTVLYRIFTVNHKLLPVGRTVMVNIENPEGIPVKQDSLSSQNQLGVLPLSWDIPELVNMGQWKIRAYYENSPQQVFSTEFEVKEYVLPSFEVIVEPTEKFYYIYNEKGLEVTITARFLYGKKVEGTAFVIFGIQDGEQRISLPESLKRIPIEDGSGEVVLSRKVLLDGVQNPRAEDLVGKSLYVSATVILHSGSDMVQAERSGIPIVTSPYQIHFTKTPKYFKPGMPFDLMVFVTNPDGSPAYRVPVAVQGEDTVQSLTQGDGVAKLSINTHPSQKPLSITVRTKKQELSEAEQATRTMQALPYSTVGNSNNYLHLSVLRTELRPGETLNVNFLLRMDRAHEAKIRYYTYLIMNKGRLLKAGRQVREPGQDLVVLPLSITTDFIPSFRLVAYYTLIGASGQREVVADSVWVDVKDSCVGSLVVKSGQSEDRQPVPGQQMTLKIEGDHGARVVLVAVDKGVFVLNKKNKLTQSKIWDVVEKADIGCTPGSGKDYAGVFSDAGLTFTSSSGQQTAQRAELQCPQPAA
# wLAT-1A (Homo sapiens), Q01650, sequence (Q01650 whole entry): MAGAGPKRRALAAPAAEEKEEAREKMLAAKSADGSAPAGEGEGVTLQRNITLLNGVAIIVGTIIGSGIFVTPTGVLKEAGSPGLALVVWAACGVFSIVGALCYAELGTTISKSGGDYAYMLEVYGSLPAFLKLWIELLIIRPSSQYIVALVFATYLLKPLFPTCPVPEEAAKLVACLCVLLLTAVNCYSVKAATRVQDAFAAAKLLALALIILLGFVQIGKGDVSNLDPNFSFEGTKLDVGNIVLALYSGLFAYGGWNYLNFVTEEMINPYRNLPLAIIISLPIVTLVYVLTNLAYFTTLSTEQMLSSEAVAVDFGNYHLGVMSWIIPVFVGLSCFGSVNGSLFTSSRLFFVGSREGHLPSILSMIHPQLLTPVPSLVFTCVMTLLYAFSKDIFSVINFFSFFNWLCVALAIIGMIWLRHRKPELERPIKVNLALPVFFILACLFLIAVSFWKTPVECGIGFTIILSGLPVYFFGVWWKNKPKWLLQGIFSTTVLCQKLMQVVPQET
# Neurocan (Homo sapiens), O14594, sequence (O14594 other isoform, or with tags, fused parts or gaps): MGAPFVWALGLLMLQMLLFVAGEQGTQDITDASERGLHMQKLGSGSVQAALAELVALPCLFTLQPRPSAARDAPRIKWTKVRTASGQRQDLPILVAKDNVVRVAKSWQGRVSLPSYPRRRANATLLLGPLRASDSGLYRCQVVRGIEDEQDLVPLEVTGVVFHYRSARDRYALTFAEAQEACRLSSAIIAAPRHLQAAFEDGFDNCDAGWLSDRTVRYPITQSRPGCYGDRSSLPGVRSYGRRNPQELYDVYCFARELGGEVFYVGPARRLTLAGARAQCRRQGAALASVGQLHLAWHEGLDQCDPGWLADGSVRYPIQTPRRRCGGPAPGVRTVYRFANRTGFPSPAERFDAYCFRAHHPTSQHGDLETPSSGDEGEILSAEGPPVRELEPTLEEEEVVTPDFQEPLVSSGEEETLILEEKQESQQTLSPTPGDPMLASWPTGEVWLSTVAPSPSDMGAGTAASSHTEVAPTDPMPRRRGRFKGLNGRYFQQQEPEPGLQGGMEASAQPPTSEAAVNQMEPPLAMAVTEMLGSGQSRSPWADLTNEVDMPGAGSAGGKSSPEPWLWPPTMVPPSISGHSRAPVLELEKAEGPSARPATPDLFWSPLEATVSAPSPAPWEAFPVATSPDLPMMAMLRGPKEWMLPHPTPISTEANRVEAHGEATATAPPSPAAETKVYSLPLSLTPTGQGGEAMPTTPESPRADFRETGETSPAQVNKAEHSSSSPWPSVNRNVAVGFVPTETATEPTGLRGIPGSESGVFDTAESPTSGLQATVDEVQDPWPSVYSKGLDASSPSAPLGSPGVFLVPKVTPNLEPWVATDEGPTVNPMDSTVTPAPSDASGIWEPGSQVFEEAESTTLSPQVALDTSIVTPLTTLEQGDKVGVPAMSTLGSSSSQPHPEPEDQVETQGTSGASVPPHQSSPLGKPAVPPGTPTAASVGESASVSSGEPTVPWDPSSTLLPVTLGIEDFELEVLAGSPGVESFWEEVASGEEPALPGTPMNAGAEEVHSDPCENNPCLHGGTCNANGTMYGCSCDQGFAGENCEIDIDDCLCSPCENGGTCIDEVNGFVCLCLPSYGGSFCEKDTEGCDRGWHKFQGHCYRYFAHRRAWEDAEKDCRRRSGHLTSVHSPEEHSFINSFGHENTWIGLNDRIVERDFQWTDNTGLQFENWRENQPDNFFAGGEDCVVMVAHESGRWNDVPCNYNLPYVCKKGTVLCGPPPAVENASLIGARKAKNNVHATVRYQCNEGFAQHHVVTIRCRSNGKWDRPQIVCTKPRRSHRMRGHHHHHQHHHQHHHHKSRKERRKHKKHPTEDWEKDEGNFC
# PILRb (Mus musculus), Q2YSF2, sequence (Q2YSF2 entry or part of it): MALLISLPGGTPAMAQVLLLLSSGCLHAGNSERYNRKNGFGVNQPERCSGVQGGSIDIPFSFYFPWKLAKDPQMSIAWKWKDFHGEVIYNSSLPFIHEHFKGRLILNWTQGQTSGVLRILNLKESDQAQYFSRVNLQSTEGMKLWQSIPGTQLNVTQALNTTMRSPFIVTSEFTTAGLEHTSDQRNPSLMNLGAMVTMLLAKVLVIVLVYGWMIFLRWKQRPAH
# CHI3L1 (Homo sapiens), P36222, sequence (P36222 whole entry): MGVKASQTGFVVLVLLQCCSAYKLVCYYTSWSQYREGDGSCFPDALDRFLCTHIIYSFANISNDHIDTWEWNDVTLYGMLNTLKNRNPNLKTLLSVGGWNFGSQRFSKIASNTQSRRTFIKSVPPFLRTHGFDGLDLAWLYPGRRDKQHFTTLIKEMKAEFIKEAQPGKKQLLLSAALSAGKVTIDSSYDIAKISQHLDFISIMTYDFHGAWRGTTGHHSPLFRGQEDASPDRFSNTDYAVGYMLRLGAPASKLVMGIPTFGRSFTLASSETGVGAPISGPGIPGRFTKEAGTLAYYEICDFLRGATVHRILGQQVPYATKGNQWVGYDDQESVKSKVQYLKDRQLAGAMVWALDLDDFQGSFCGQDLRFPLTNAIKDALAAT
# PILRa (Mus musculus), Q2YSF3, sequence (Q2YSF3 entry or part of it): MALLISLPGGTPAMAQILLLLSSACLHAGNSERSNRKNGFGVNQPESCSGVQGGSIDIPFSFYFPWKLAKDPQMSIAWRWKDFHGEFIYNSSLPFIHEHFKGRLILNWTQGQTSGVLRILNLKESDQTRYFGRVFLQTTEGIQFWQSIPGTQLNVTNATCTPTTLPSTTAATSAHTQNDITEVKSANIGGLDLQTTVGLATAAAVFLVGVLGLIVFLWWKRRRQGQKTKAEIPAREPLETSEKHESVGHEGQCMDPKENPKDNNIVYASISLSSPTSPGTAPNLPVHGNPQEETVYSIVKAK
# 6RG (Lolium perenne), sequence (chain, as listed by the source): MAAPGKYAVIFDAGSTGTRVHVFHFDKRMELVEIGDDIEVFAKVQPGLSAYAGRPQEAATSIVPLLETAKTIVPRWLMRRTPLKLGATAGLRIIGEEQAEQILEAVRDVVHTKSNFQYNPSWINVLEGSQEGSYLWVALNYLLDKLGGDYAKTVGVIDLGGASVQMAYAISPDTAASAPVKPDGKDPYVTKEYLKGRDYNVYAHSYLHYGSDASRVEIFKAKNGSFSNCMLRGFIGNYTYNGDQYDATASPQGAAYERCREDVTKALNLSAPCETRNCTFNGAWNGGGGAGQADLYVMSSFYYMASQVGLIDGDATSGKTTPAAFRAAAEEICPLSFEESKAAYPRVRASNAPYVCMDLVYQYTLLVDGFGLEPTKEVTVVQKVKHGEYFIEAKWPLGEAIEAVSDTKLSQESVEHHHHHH
substance,measurement,setting,value
"C3b (Homo sapiens), P01024",glycan array binding signal (z-score),[1],-0.644
6RG (Lolium perenne),glycan array binding signal (z-score),[1],0.249
"wLAT-1A (Homo sapiens), Q01650",glycan array binding signal (z-score),[2],-0.218
MpAFP RI GFP (Marinomonas primoryensis),glycan array binding signal (z-score),[2],-0.54
same,glycan array binding signal (z-score),[3],1.37
"Regenerating Gene IV (Homo sapiens), Q9BYZ8",glycan array binding signal (z-score),Gal(b1-3)Gal,-0.546
same,glycan array binding signal (z-score),[4],-0.615
"HARE (Homo sapiens), Q8WWQ8",glycan array binding signal (z-score),Gal(b1-3)Gal,2.26
"Neurocan (Homo sapiens), O14594",glycan array binding signal (z-score),[5],-0.985
"Siglec-8 (Homo sapiens), Q9NYZ4",glycan array binding signal (z-score),[5],-0.162
same,glycan array binding signal (z-score),[6],0.166
"PILRb (Mus musculus), Q2YSF2",glycan array binding signal (z-score),[7],0.611
Avaren (Actinomycete K97),glycan array binding signal (z-score),[8],-0.081
same,glycan array binding signal (z-score),[6],1.97
"CHI3L1 (Homo sapiens), P36222",glycan array binding signal (z-score),[3],0.123
"PILRa (Mus musculus), Q2YSF3",glycan array binding signal (z-score),[9],-0.146
